This note sets out measurements from PubChem BioAssay (NCI).

The panel holds about 83,000 compounds, 20% with a hit somewhere; the sample as a whole holds those more often.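 Cells were grown in 96-well plates and exposed to the test compound at a single concentration for 48 hours; results are reported as percent growth, with values below 10 considered active.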 Activity calls are given as the source filed them.

This assay has as its system HCC-2998 colon. Put plainly: NCI-60 one-dose screen, 48 h (100 = growth as untreated, 0 = no growth, -100 = all killed). Conditions: 10 µM unless noted. Here is the method: Growth inhibition of the HCC-2998 human tumor cell line is measured as a screen for anti-cancer activity. Cells are grown in 96 well plates and exposed to the test compound for 48 hours. Compounds are tested at a single concentration, which is 10^-5 M for most compounds. The reported endpoint is percent growth (GI% or GIPRCNT), where numbers from 0 - 100% represent growth inhibition, and numbers from -100% - 0 represent cell death. For example, a value of 40 represents 60% growth inhibition. A value of 0 means no net growth occurred over the course of the experiment. A value of -40 indicates 40% of cells at the beginning of the experiment died by the end of the experiment. A value of -100 means all cells are dead at the end of the experiment.
NCI-60 Human Tumor Cell Lines Screen was performed using the standard one-dose NCI protocol, which is described in more detail at https://dtp.cancer.gov/discovery_development/nci-60/default.htm.
Compounds with GIPRCNT values below 10 were considered active. Activity score was based on GIPRCNT using the following formula: […]
Score is 0 for GIPRCNT values of 100 or above, 50 for GIPRCNT values of 0, and 100 for GIPRCNT values of -100.
In the case of `Nc1cccc2cccc(O)c12`, the growth was 95.8% (inactive).
As for `CC(=O)c1cccc(O)c1`, the growth is 110% (inactive).
Consider `Cc1ccc(O)c(N)c1`, for which the growth was 110% (inactive).
In the case of `Cc1[nH]nc(C(N)=O)c1[N+](=O)[O-]`, the growth is 106% (inactive).
Under `Cc1ccc2nc(N)nnc2c1` stands 103% (inactive); under `C=CCS(C)(=O)=O`, 108% (inactive).
Take `O=C(O)Cc1cccc2ccccc12`: the growth is 95.9% (inactive).
`Clc1ccc(/C=C/c2ccccn2)cc1`: the growth was 111% (inactive).
To `C#CC(O)c1ccccc1` (stereo not given) belongs 125% (inactive); to `COc1ccc(C(=O)C(=O)c2ccccc2)cc1`, 104% (inactive).
Under `O=C(NCc1ccccc1)c1cccc([N+](=O)[O-])c1` stands 108% (inactive).
Under `c1cc(CNCCNCc2ccncc2)ccn1` stands 102% (inactive).
On to `C=CC(=O)OC1CCC(C(C)(C)CC)CC1` (stereo not given), for which the growth is 110% (inactive).
To `CC1(c2ccccc2)CO1` (stereo not given) belongs 111% (inactive); to `CCOC(=O)c1ccc(NC(C)=O)o1`, 115% (inactive).
To `O=C1Nc2ccccc2/C1=C\c1ccccc1O` belongs 94.5% (inactive); to `CCOc1ccc(NC(=S)N2CCC(CCCC3CCN(C(=S)Nc4ccc(OCC)cc4)CC3)CC2)cc1`, 85.6% (inactive).
To `O=C(c1ccccc1O)N1CCCC1` belongs 101% (inactive); to `NC(=O)OCCO`, 97.9% (inactive); to `CCCCCCCCCCCCSC1=C(Cl)C(=O)C(OC)=C(OC)C1=O`, 4.65% (active).
Consider `Cc1cc2c(C(C)C)c(O)c(O)c(C=Nc3ccccc3[N+](=O)[O-])c2c(O)c1-c1c(C)cc2c(C(C)C)c(O)c(O)c(C=Nc3ccccc3[N+](=O)[O-])c2c1O`, for which the growth was 79.5% (inactive).
To `Clc1cccc(Cl)c1CSc1nc2ccccc2n2cccc12` belongs 109% (inactive); to `CC(C)(C)[Si](C)(C)OCC1OC(n2cnc3c(N)ncnc32)CC1OS(C)(=O)=O` (stereo not given), 103% (inactive); to `CCOC(C=O)OCC`, 99.1% (inactive).
Under `COC1OC(CO)C(OC)C(O)C1O` (stereo not given) stands 107% (inactive); under `NNC(=O)CCCCl`, 102% (inactive); under `Cc1cc(Nc2ccc3c(c2)OCO3)c2cc3c(cc2n1)OCO3`, 45.7% (inactive).
On to `CC(C)C(C)(C)C(=O)C(C)(C)C(C)(C)C`, for which the growth is 104% (inactive).
As for `Cc1cc(C)cc(OCC(=O)O)c1`, the growth was 102% (inactive).
As to `Oc1ccc2ccccc2c1CN1CCOCC1`, the growth is 105% (inactive).
Under `COc1cc(-c2ccc(NC(=O)CC(C)=O)c(OC)c2)ccc1NC(=O)CC(C)=O` stands 100% (inactive).
Under `CC(C)c1ncc([N+](=O)[O-])n1C` stands 105% (inactive); under `O=[N+]([O-])c1ccc2[nH]c(=S)n(/C=C(/c3ccc(Cl)cc3Cl)S(=O)(=O)Cc3ccc(Cl)cc3Cl)c2c1`, 105% (inactive); under `O=C(Oc1ccccc1Cl)c1ccc(Cl)cc1Cl`, 102% (inactive).
For the compound `COC1=C(OC)C(=O)C(SC/C=C(\C)CCCC(C)CCCC(C)CCCC(C)C)=CC1=O` (stereo not given), the growth is -4.48% (active).
To `CCOC(=O)C1(N)CCCCC1` belongs 101% (inactive); to `COc1ccc2c(c1)Nc1ccccc1S2`, 108% (inactive).
As to `CC(=O)NC(CCc1ccc(Cl)c(Cl)c1)c1cccc(O)c(=O)c1` (stereo not given), the growth was 22.6% (inactive).
Under `O=[n+]1ccn([O-])c2ccccc21` stands 108% (inactive).
For `COc1cc2c(c(OC)c1OC)-c1ccc(SC)c(=O)cc1[C@@H](NC1OC(CO)C(O)C(O)C1O)CC2` (stereo not given in full), the growth was -4.3% (active).
